RORg inh: qHTS for inhibitors of ROR gamma transcriptional activity | AID 2551, 2010 | hit rate 5.4% among 310,000 | Drosophila S2 Gal4-RORgamma UAS-luciferase reporter, 20 h | Potency, µM (highest dose often 53.6 µM), for inactives: at the highest dose activity change, negative = inhibition, actives largely listed as inhibitors; further: on the % scale 0 is the no-effect control and ±100 the full control effect; nearly all actives have a fitted effect of over 60% in size
Target sequence (P51450 whole entry, looked up, the tested form may be a part): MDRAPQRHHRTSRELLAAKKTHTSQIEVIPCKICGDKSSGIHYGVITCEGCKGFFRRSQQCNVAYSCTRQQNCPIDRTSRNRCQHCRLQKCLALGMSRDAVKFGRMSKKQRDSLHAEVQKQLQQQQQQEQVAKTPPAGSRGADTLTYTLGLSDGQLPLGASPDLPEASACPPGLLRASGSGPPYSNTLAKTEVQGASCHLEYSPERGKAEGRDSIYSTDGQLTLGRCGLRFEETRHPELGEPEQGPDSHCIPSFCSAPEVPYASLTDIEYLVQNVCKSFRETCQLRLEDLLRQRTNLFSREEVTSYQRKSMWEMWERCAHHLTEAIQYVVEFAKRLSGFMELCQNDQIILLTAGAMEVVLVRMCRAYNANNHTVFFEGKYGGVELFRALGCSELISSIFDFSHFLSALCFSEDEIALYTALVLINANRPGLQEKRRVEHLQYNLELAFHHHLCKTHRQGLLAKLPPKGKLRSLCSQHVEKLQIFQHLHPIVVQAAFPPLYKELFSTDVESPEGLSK
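In this cell-based reporter format, copper sulfate (700 uM final) drives Gal4–ROR gamma fusion expression from a metallothionein promoter in Drosophila Schneider cells; compounds preincubated 1 hr, reporter read after 20 hr at ambient temperature.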
Gal4-VP16 FLuc: VP16 counterscreen qHTS for inhibitors of ROR gamma transcriptional activity; Potency, µM (top dose mostly 53.6 µM), for the others: at the highest dose activity, negative = inhibition, actives largely listed as inhibitors; AID 2546, 2010; hit rate 3.5% among 310,000; Drosophila S2 Gal4-VP16 UAS-luciferase, luminescence, 20 h;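 further: Gal4-VP16 expression switched on by copper sulfate through the metallothionein promoter; on the % scale 0 is the no-effect control and ±100 the full control effect; nearly all actives have a fitted effect of over 50% in size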
Mito fusion act: qHTS Assay for Small Molecule Inhibitors of Mitochondrial Division or Activators of Mitochondrial Fusion; hit rate 0.23% among 320,000; Potency, µM (highest dose often 46.1 µM), inactives show at the top dose growth rescue (activation), most hits filed as activators; AID 485298, 2010; S. cerevisiae fusion-defective mutant growth rescue, CellTiterGlo 48 h; further: % of control where 0% means no effect; nearly all actives have a fitted effect of over 45% in size
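Luminescent cell viability in 1536-well qHTS format served as the measure of rescued growth in ts fusion-mutant S. cerevisiae cultured on non-fermentable YPEG for 48 hours at 37C.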
a7 integrin act: qHTS for Activators of Integrin-Mediated Alleviation for Muscular Dystrophy. AID 624291, 2012. alpha7betagal myoblasts, beta-gal FDG fluorescence, 48 h. Potency, µM (titrated, usually from 38.3 µM), for inactives: at the top dose activation, usual class: activators. hit rate 0.064% among 350,000;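 further: 100% = response of the positive control SU9516; nearly all actives have a fitted effect of over 60% in size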
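alpha7betagal+/- myoblasts (passage 13, 250/well) treated 48 h at 37C with compounds at 1:260 dilution of DMSO stock. Lysed, then beta-galactosidase activity read as FDG fluorescence (ex 480/em 540) after 30 min, with pre-read for autofluorescence.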
uPA surface inh: qHTS for Inhibitors of Cell Surface uPA Generation; cell surface uPA generation assay, qHTS; hit rate 0.31% among 330,000; AID 540303, 2011; Potency, µM (series often up to 38.3 µM), for inactives: at the top dose activity change, negative = inhibition, actives largely listed as inhibitors; active means well fitted inhibition curve with a large enough effect; inconclusive means small, poorly fitted or top-dose-only effect; inactive means no such curve, though single readings can be large or run the other way; tested in mouse RAW 264.7 cells; further: on the % scale 0 is the no-effect control and ±100 the full control effect; nearly all actives have a fitted effect of over 55% in size
BCR signal inh: qHTS Assay to Find Inhibitors of Chronic Active B-Cell Receptor Signaling | hit rate 0.05% among 340,000 | ABC-DLBCL IkBa-CBG/CBR reporter, luminescence ratio, 4 h | AID 493014, 2011 | Potency, µM (top dose mostly 46.1 µM), for the others: top-dose activity change, negative = inhibition, usual class: inhibitors; active means well fitted inhibition curve with a large enough effect in the signal ratio, with a control signal flat, not every such curve was filed as active; inconclusive means small, poorly fitted or top-dose-only effect, or effect the other way, or a change in a side signal; the % refers to the signal ratio;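 further: plate controls were basal doxycycline-induced cells for no effect and cells given 10 µM MG132 for full effect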
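TMD8 ABC-DLBCL cells carrying doxycycline-inducible green luciferase fused to IkappaBalpha plus unfused red luciferase were exposed to compounds (up to 46 uM) for 4 hrs at 37C. Activity came from the overlap-corrected green/red luminescence ratio.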
Starred values were filed as active, the others as inactive; ? = inconclusive; . = not tested or not shown; [ ] = remark or other dose. An excerpt weighted towards active compounds, which were near 5.5% of everything screened. Unless noted, the call rests on the fitted dose curve; in most records, active means well fitted curve in the direction sought with a large enough effect; inconclusive means small, poorly fitted or top-dose-only effect, or another doubt; inactive means no such curve, though single readings can be large; an effect the other way counts as inactive or inconclusive. Potency means the concentration at half of the fitted maximal effect.

SMILES	RORg inh	Gal4-VP16 FLuc	Mito fusion act	a7 integrin act	uPA surface inh	BCR signal inh
CC(=O)N[C@H]1C(O[C@@H]2O[C@H](C[C@@H](O)[C@H]3O[C@@H](N4CCC(=O)NC4=O)[C@H](O)[C@@H]3O)[C@H](O)[C@H](O)[C@H]2NC(=O)/C=C/CCCCCCCCCCC(C)C)OC(CO)[C@@H](O)[C@@H]1O (stereo not given in full)	?	-18%	.	.	.	.
C/C(=N/Nc1ccc(F)cc1)c1ccc(Cl)s1	16%	14%	11%	16%	1%	8%
CC1(C)CC2C1CC[C@]1(C)CCC3C(C(=O)O)CC(=O)O[C@]32C1 (stereo not given in full)	-4%	2%	.	.	.	.
Cn1ncc(Br)c1C(=O)NC1CCCCCC1	13%	14%	3%	-15%	1%	-1%
CCC(C)Sc1cc(-c2nc3ccc(Cl)cn3c2NC2CCCCC2)ccc1OC (stereo not given)	.	.	.	-10%	0%	?
CC(=O)N1CCc2c(sc(NC(=O)c3ccc4c(c3)OCCO4)c2C#N)C1	4%	9%	2%	-22%	7.9µM*	?
CCC1=NN(C(=O)Cc2ccc(OC)cc2)C(O)(C(F)(F)F)C1 (stereo not given)	11µM*	?	3%	10%	4%	-1%
O=C(/C=C/c1ccc(NC(=O)c2ccccc2-c2ccccc2C(=O)O)cc1)c1ccccc1	11µM*	?	-2%	57%	11%	?
COc1ccc(C2C(=O)N(C3CCCCCC3)CC(=O)N2Cc2ccc(C)cc2)cc1 (stereo not given)	.	.	.	.	.	-1%
N=C(N)S/C=C\C(=O)O	32µM*	32µM*	.	.	.	.
Cc1ccc(CSc2nc3c(c(N(C)C)n2)CCCC3)cc1	?	-6%[0.365 µM]	-1%	-37%	1%	1%
CCOCCCn1c(=S)[nH]c2cc(C(=O)N3CCN(C)CC3)ccc2c1=O	2%	-2%	1%	19%	4%	2%
Oc1cccc(-c2nc3c4c(ncn3n2)-c2ccccc2CC42CCCC2)c1	?	25µM*	-26%	-54%	5%	22%
N#CCCn1c(=O)c(-c2ccc(F)cc2)nc2cnc(Oc3cccc(Cl)c3)nc21	4%	1%	.	.	.	.
CN(C)C(=S)N=Nc1[nH]c2ccccc2c1O	0.89µM*	5.6µM*	7%	-4%	?	?
O=C(CSc1nc(-c2ccccc2)ns1)NCC1CCCO1 (stereo not given)	19%	?	4%	1%	-1%	4%
Cc1ccn2c(NC(C)(C)C)c(-c3cccs3)nc2c1	11µM*	-17%	8%	6%	3%	-12%
C/C(=N\NC(=O)c1ccc(C)cc1C)c1ccc(-n2ccnc2)cc1	-17%	-5%	1%	-20%	-4%	1%
Cn1cccc1/C=C(\C#N)C(N)=S	-15%	3%	5%	-3%	-4%	-10%
CCc1ccc(OCC(=O)NNC(=S)NC(=O)C2CC2)c(Br)c1	?	-17%	-28%	-3%	1%	5%
CCc1cc(C(=O)NNC(=S)NCc2ccccc2)cs1	14µM*	-16%	-4%	0%	.	?
O=[N+]([O-])c1cccc(-c2nc(-c3ccccn3)no2)c1	11µM*	?	-2%	22%	-13%	-5%
CCOC(=O)CSC1=NC(=O)/C(=C\c2ccc(Cl)cc2)S1	-26%	13µM*	-6%	-19%	-7%	?
Cc1c(CN2CCN(CC(C)C)C(CCO)C2)[nH]c2ccc(Cl)cc12 (stereo not given)	6%	9%	-5%	-37%	2%	0%
CCCC(=O)C1=C(c2ccc(C)c(C)c2)N(C(=O)CCC)n2c(CC)nnc2S1	.	.	.	.	.	8%
SMILES	RORg inh	Gal4-VP16 FLuc	Mito fusion act	a7 integrin act	uPA surface inh	BCR signal inh
Cc1ccc2occ(/C=N/NC(=O)c3ccc(O)cc3)c(=O)c2c1	20µM*	-28%	-2%	37%	-9%	?
O=C(c1noc2c1CCCC2)N1CCCC(N2CCN(c3ccccc3F)CC2)C1 (stereo not given)	-1%	-1%	0%	55%	2%	1%
Cc1cc(/C=C2\SC(=S)NC2=O)c(C)n1-c1ccccc1	10µM*	?	-2%	20%	-7%	14%
COc1ccc(-n2[nH]c3c4c(ncc3c2=O)CCCCC4)cc1	3%	-10%	.	.	.	.
CCOC(=O)c1c(NC(=S)Nc2ccc(F)cc2)sc2c1CCC2	10µM*	?	-4%	-18%	-8%	?
CCc1ccc(OCC(=O)NC2CCCCC2)c(Br)c1	2.8µM*	4µM*	-1%	9%	-5%	6%
CC(C)(C)n1[nH]c2c3c(ccc2c1=O)C(=O)c1ccccc1C3=O	?	-19%	-2%	-59%	-2%	?
Fc1ccc(C2NC(=S)NC3=C2N2CCC3CC2)cc1 (stereo not given)	-28%	-26%	2%	6%	-10%	1%
Cc1ccc(CCNC(=O)c2ccc(CSCc3ccccc3C)o2)cc1	.	.	.	.	.	-6%
Cn1nccc1NC(=O)Nc1cccc(Cl)c1	15%	-8%	-3%	-11%	-4%	14%
O=c1[nH]n(-c2ccc(F)cc2)c2ncccc12	19%	-3%	0%	12%	4%	12%
O=C1CCCC(O)=C1N=Nc1c(Cl)cc(Cl)cc1Cl	11µM*	?	4%	-36%	3%	?
C/C(=N/NC(=O)c1ccccn1)c1ccc(O)cc1	-8%	-3%	6%	-2%	?	?
O=C(O)c1cccc(COc2ccc3c(c2)CCC3)c1	0%	6%	22%	-21%	-4%	?
O=C1C(Cc2ccccc2)Nc2ncnc(N3CCc4ccccc4C3)c2N1Cc1ccc(Cl)cc1 (stereo not given)	.	.	10µM*	-38%	?	-14%
Cc1ccc2cn[nH]c2c1NC(=S)NC(=O)c1ccccc1	?	-4%	-5%	-31%	0%	21%
Cc1ccccc1CC1S/C(=N/N=C/c2ccco2)NC1=O (stereo not given)	0.45µM*	2µM*	0%	.	.	?
Cc1nc(-c2ccccc2)sc1C(=O)NN	13µM*	11µM*	3%	-1%	10µM*	?

Source: PubChem
